# Sfp inh: Sfp phosphopantetheinyl transferase inhibition | Q9F4F7 | Biochemical Sfp PPTase activity, qHTS | Potency, µM, usual class: inhibitors | 310,000 compounds, 3.5% hits | AID 1490;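 note: the enzyme is Sfp with the accession as filed and its product quenches rhodamine fluorescence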
#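 After 15 min at room temperature with compound, 15 nM Sfp received 5 uM rhodamine-CoA plus 12.5 uM BHQ-2-ybbR (50 mM Hepes pH 7.6, 10 mM MgCl2). Rate came from the fluorescence difference over 30 min, ex 525/em 598 nm.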
# G9a block: blocks human histone lysine methyltransferase G9a; Q96KQ7; G9a H3K9 monomethylation, AlphaScreen, 2 h; Potency, µM (top dose mostly 102 µM), usual class: inhibitors; 350,000 compounds, 8.8% hits; AID 504332; note: nearly all actives have a fitted effect of over 75% in size
#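 G9a (20 nM) was preincubated 15 min with compound, then reacted 2 h at room temperature with 500 nM biotin-H3K9 peptide and 20 µM SAM. Monomethyl-H3K9 detected by AlphaScreen using anti-H3K9me1 antibody.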
# TDP1 inh: inhibitors of human tyrosyl-DNA phosphodiesterase TDP1; recombinant TDP1, AlphaScreen DNA substrate cleavage; Potency, µM (series often up to 130 µM), hits mostly inhibitors; 350,000 compounds, 0.28% hits; AID 485290; note: nearly all actives have a fitted effect of over 40% in size
# Target sequence (Q9NUW8 whole entry, looked up): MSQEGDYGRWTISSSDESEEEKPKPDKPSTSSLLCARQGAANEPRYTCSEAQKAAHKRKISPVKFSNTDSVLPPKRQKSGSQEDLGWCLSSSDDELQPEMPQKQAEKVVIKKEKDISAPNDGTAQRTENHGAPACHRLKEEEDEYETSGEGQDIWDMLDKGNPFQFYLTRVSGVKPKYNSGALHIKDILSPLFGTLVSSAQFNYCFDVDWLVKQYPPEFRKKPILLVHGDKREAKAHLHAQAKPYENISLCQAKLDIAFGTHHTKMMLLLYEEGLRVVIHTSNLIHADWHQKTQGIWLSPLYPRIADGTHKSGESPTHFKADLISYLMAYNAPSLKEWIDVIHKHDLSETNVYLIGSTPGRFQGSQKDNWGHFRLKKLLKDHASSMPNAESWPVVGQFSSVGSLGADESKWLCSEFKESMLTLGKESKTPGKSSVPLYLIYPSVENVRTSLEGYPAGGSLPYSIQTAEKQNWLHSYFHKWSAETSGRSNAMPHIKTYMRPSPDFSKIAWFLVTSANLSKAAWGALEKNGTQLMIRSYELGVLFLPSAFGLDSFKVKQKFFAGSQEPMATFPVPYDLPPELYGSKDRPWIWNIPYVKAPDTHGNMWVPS
#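 E. coli-derived human Tdp1, 1 nM final. Cpd preinc 15 min RT; substrate 15 nM final, 5 min RT; AS bead mix 10 ug/ml final, 10 min RT. Signal loss = tyrosine-FITC cleavage. No-enzyme wells = max signal.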
# HP1b binding inh: inhibitors of HP1-beta chromodomain binding to methylated histone tails. AlphaScreen HP1-beta / biotin-H3K9me3 peptide binding. P83916. 390,000 compounds, 0.56% hits. Potency, µM (doses to about 114 µM), usual class: inhibitors. AID 540317; note: nearly all actives have a fitted effect of over 70% in size
#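 HP1-beta protein (50 nM final) preincubated 30 min at room temperature with biotinylated H3(1-18)K9me3 peptide (50 nM) in PBS pH 7.4, 0.01% Tween-20, then compound added for 30 min. AlphaScreen streptavidin donor/nickel chelate acceptor beads (10 ug/mL final), 30 min dark, luminescence read.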
# BAZ2B block: inhibitors of human BAZ2B bromodomain | Q9UIF8 | AID 504333 | Potency, µM (highest dose often 114 µM), actives largely listed as inhibitors | AlphaScreen BAZ2B-H3K14Ac peptide displacement | 360,000 compounds, 4.4% hits; note: nearly all actives have a fitted effect of over 60% in size
#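 AlphaScreen displacement: compounds (up to 110uM) incubated 30 min at room temperature with a preformed 50 nM BAZ2B/50 nM biotinylated H3K14Ac peptide complex in PBS pH 7.4 with Tween-20. Donor and acceptor beads at 10 ug/mL final added, 20 min light-protected before reading.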
# JMJD2A Tudor: inhibitors of human JMJD2A Tudor domain; O75164; AlphaScreen JMJD2A-Tudor / H3K4me3 peptide binding; Potency, µM (highest dose often 114 µM), usual class: inhibitors; 390,000 compounds, 4.4% hits; AID 504339; note: nearly all actives have a fitted effect of over 50% in size
# Hits are given with their value; i = inactive; ? = inconclusive; nt = no result shown; [ ] = dose if it differs, or a comment. This is a sample that favours compounds with a hit; in the whole collection about 12% have one here. Calls come from the whole dose curve; as a rule, active = well fitted curve in the direction sought with a large enough effect; inconclusive = small, poorly fitted or top-dose-only effect, or another doubt; inactive = no such curve, though single readings can be large; an effect the other way counts as inactive or inconclusive.
SMILES,Sfp inh,G9a block,TDP1 inh,HP1b binding inh,BAZ2B block,JMJD2A Tudor
O=C1C2Cc3c([nH]c4ccccc34)C(c3ccccc3)N2C(=O)C2Cc3c([nH]c4ccccc34)C(c3ccccc3)N12 (centres undefined),i,nt,i[21 µM],nt,nt,nt
CCCCCCCCCCCC1=C(O)C(=O)C=C(O)C1=O,i,nt,i,?,nt,28µM
COc1c(C=O)c(O)cc2c1C(=O)c1ccccc1C2=O,?,5.01µM,i,nt,nt,nt
CCCc1ccc(S(=O)(=O)N2CCC(c3nnc(-c4cccc(C)c4)o3)CC2)cc1,nt,8.9µM,i,i,i,i
N#C/C(=C(/O)COc1ccc(Br)cc1)c1nnc2n1CCCCC2,i,i,i,i,i,i
COc1ccc2cc(C(c3nnnn3CCc3ccccc3)N3CCCC(C)C3)c(=O)[nH]c2c1 (centres undefined),i,45µM,i,i,i,?
CN(C(=O)CSc1nnc(Nc2ccccc2F)s1)C1CCS(=O)(=O)C1 (centres undefined),nt,nt,i,i,nt,i
Clc1cccc(N/N=C/c2ccc(N3CCOCC3)s2)c1,?,1.12µM,i,i,50.1µM,i
Cc1ccc(N2CCN(S(=O)(=O)c3c(C)nc4scc(C)n4c3=O)CC2)c(C)c1,i,nt,i,i,i,i
CCC(NC(=O)Nc1cc(Cl)ccc1OC)c1c(-n2cccc2)sc2c1CCN(C)C2 (centres undefined),nt,16µM,i,?,?,?
CC[C@@H]1C/C=C\Cc2ccccc2[C@H](C(=O)C[C@@H](O)CC(C)=O)OC1=O,nt,nt,i,i,nt,i
COc1ccccc1OCCNc1cc(N2CCCCC2)ccc1[N+](=O)[O-],i,?,i,?,?,?
O=C(Cc1csc(NC(=O)Nc2cccc(Cl)c2)n1)NCc1cccnc1,nt,35µM,i,i,?,i
COC(=O)[C@@H]1C[C@@]2(O)[C@@H](O)[C@@H](O)[C@@H](O)C[C@H]2N1Cc1ccc(N2CCOCC2)cc1,i,nt,i,nt,nt,nt
CCc1cc(-c2n[nH]c(=S)n2C(C)c2ccccc2)cs1 (centres undefined),i,10µM,i,i,i,i
Cc1cccc(-n2cnc3cc(C(=O)NC4CCCCCC4)ccc32)c1,nt,?,i,i,i,i
COc1ccc(OC)c(CN2CCC(CO)(CCOc3ccccc3)CC2)c1,i,i,i,i,i,i
O=C(Nc1nnc(C2=COCCO2)o1)c1ccc(S(=O)(=O)N2CCCC2)cc1,i,?,i,i,nt,50.1µM
CCn1nc(C(=O)Nc2cc(Cl)ccc2-n2cncn2)c2ccccc2c1=O,nt,?,i,i,i,i
CCN(CC(=O)Nc1ccccc1C(F)(F)F)C(=O)c1ccccc1Cc1ccccc1,nt,i[0.501 µM],nt,i,i,i
CC(C)OCCCN1CN(S(=O)(=O)c2cccs2)c2nc3ccccc3nc21,i,20µM,i,i,i,i
CCn1c(SCc2ccc(Cl)c(Cl)c2)nnc1C(C)NC(=O)c1ccc(OC)cc1 (centres undefined),i,i,i,i,?,i
Cc1ccccc1NC(=O)CSc1nnc2ccc(-c3ccccn3)nn12,nt,i,i,i,i,i
CCC(C)[C@@H](N)C(=O)N/N=C/c1cccc2nccnc12 (some centres undefined),?,i,i,i,79µM,50µM
CCc1cccc(OCCN2CCCC2)c1,i,?,i,?,56µM,32µM
SMILES,Sfp inh,G9a block,TDP1 inh,HP1b binding inh,BAZ2B block,JMJD2A Tudor
CCCCCc1c2c(cc(O)c1C(=O)O)OC(=O)c1c(cc(OC)cc1C(=O)CCCC)O2,i,i,i,i,79µM,i
C=CCN=c1scc(C)n1/N=C/c1ccc(O)c(O)c1,32µM,?,i,i,40µM,?
O=C(CNc1ccc2ccccc2c1)NNC1=NCCC1,?,?,i,i,?,i
CCOC(=O)C1=C(C)NC(C)=C(C(=O)OCC)C1c1cccs1,i,i,i,i,i,i
CC(=O)N1CCN(C(=S)c2ccc(N(C)C)cc2)CC1,35µM,7.1µM,i,?,i,i
Cc1cc(C)cc(N2CCn3c2nc2c3c(=O)n(CCCc3ccccc3)c(=O)n2C)c1,nt,i,i,i,i,i
CC12CCC(O)CC1=CCC1C2CCC2(C)C1CCC21CCC(=O)O1 (centres undefined),i,i,i,i,i,i
N#Cc1c(NC(=O)c2cc(-n3cnnc3)ccc2Cl)sc2c1CCCC2,i,11µM,i,i,i,i

# Screening data as filed in PubChem.
